First the molecules themselves.
T1: UNK ZnF1-3 (human, UniProt Q9C0B0 31-174)
T1 sequence: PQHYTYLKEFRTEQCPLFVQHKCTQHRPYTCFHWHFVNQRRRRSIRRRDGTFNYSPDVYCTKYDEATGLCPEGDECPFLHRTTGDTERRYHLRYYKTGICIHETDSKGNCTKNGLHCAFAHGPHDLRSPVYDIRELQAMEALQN

B1: chr7:106631192:106631193:-_ENSMUSG00000030744_ENSMUST00000032998|mus_mus|motif|central (ssRNA)
RNA: GGGAGUUCUACAGUCCGACGAUCCUUCAGCCAGCUCCCGAGUGAGAAAUUCAUUCAGCUCAGCUUUGAAGAUGCCAUCAGCGGCAAACUUCCUCUUCUUGGAAAUCUGCACCGCCAUCUUGCAGCCGCGCGCCGCUGAAAGGACAACAGAGGAUUGAGCAUCA
B2: chr7:72463354:72463355:-_ENSMUSG00000030516_ENSMUST00000102592|mus_hu|FALSE|FALSE (ssRNA)
RNA: GGGAGUUCUACAGUCCGACGAUCUAACUUCCUGGCACUUUUCCGAGAUUCUGGACAUAACCUCAUUCUCAUUGUUUUUACUCCUUGCUUAGAAUCAGGGUUAAGAAAUACAACAAUUGGAUACCACUGGGCAUAGUUAAGACGCAACAGAGGAUUGAGCAUCA
B3: chr17:56552419:56552420:-_ENSMUSG00000013236_ENSMUST00000086828|mus_mus|mus_mus_mus_hu_False|68_98 (ssRNA)
RNA: GGGAGUUCUACAGUCCGACGAUCAAAAAAUACACUAUAAAAAAAAAAUGAAAUGUCACGGGAUACAAAAAAAUAUAGAGUUUUAAAAGAAAGCUGGAUUCUGGUCCCAGCCCAGUGUCCCCAGGCUGCAGAGCGGGGAGGAGCCAACAGAGGAUUGAGCAUCA
B4: chr17:56552419:56552420:-_ENSMUSG00000013236_ENSMUST00000086828|mus_mus|mus_mus_mus_hu_False|38_68 (ssRNA)
RNA: GGGAGUUCUACAGUCCGACGAUCAAAAAAUACACUAUUUAAAAAAAAUGAAAUGUCACGGGAUACAAAAAAAUAUAGAGUUUUAAAAGAAAGCUGGAAAAAAAAUGCAGCCCAGUGUCCCCAGGCUGCAGAGCGGGGAGGAGCCAACAGAGGAUUGAGCAUCA
B5: chr17:56552419:56552420:-_ENSMUSG00000013236_ENSMUST00000086828|mus_mus|mus_mus_mus_hu_False|8_68 (ssRNA)
RNA: B3 RNA with A38U, A39U, C128A, A129G, G130U, A131G, G132C, C133G, G135A, G136A
B6: chr17:56552419:56552420:-_ENSMUSG00000013236_ENSMUST00000086828|mus_mus|mus_mus_mus_hu_False|68_78 (ssRNA)
RNA: B3 RNA with A38U, A39U, C58G, G59A, G60A, G61A, U63A, A64G, C65A
B7: 22200820_22267049_921_CDS_ENSMUSG00000039197_ENSMUST00000045376|mouse|control|control (ssRNA)
RNA: GGGAGUUCUACAGUCCGACGAUCUUGAGACAGAAAGCCUCCAACAAAUGCAUCUCCAGCUCCAUUGGUGUCAAUGAUCUCUUCCUGGUUUUGAUCCAAGACAGGAAAAGCAGUGACAUCAUUCUCUGCAGCCACUAUGGUGUCCAACAGAGGAUUGAGCAUCA
B8: 33328512_33328632_5828_CDS_ENSG00000198646_ENST00000359003|human|control|control (ssRNA)
RNA: GGGAGUUCUACAGUCCGACGAUCAUCUGCACCAUAUUGUUCUUCCCCUUUCUCAAGAGAGCCUGUAACUUUCUUACAUGCCUUGGUCAACAAAAUUUGGCCAAUUUUGUCCACUUUUCCUUUGCCCUUACUAGACGAGACUGGCAACAGAGGAUUGAGCAUCA
B9: chr12:95365269:95365270:-_ENSG00000184752_ENST00000327772|hu_hu|motif|central (ssRNA)
RNA: GGGAGUUCUACAGUCCGACGAUCUCAUUGUCUUUACUUGUAAGGUGUUGAAGGUGGGAUCCACUCCUGAAUCUUCUUUCGGGUGGUAGAAUAAGGUACAUAUUGUUCUGGGGUGCCAGUCACGUUGAAUUUAUGGUUCGUCCACAACAGAGGAUUGAGCAUCA
B10: chrX:106345308:106345309:+_ENSMUSG00000031246_ENSMUST00000033598|mus_mus|motif|central (ssRNA)
RNA: GGGAGUUCUACAGUCCGACGAUCUUCUCUCAUCCACUUCCGAUUCUCUUCAUUAGCUGCAAUAUCUUUUUCUUCAAAUCCGGUUUUGUUGGCUUCUAAGAAACAAAGCACAUCUUGCUGUUUCUUCUUAAUCGCCGUAGAGCCCAACAGAGGAUUGAGCAUCA
B11: 25284998_25285535_556_3pUTR_ENSMUSG00000054793_ENSMUST00000068023|mouse|control|control (ssRNA)
RNA: GGGAGUUCUACAGUCCGACGAUCCACGCUCCACACCUUGCCGUUCUCCUGGCCGCUGCUCACUCCUUUCAACUCCUUGCGAUCCCGAUACCAGCGCAGGACCGCUGCGGGGCGCGACCGCGGAACCAGGCAGCUGAGUUCCACCAACAGAGGAUUGAGCAUCA
B12: 122215373_122233679_156_5pUTR_ENSG00000114030_ENST00000344337|human|control|control (ssRNA)
RNA: GGGAGUUCUACAGUCCGACGAUCACUUUUCAGGCGAAAGUUCUCUUUUCCUGGGGUGGUCAUGAUUUCAGGCUCAAGGCAACCGAUCCCGGUGCCACCGCUGAAGUUAGCCCCUCGCUCGCCCGCCCGCCGUGCCACUCCCGCCAACAGAGGAUUGAGCAUCA
B13: 36851294_36856410_1128_CDS_ENSMUSG00000022837_ENSMUST00000023535|mouse|control|control (ssRNA)
RNA: GGGAGUUCUACAGUCCGACGAUCAUUUAGCUCCAACAUCAUCUUUGUUCGUUUAGAUCUGAAACUCCUCUGCAAGGCAAUCACAGCAGACGGAAGCUUCUUUAAUCUCUUUCUGGUCUGGAAACCUUUCCAAUAGGCUUGAAUCAACAGAGGAUUGAGCAUCA
B14: chr18:52893488:52893489:-_ENSG00000196628_ENST00000354452|hu_hu|hu_hu_hu_mus_True|48_48 (ssRNA)
RNA: GGGAGUUCUACAGUCCGACGAUCUAUUUAGACCAUUUCCGCGGAGUUAUGGCAUUUACUCAGUGCUGAUAGGUGGAAAAACUACUUGAACAGGGAUUUUUUUUUUCCUUAAUACAUGCCAAGAUUGUGUGGCUGUCAAAACAGCAACAGAGGAUUGAGCAUCA
B15: chr4:142145789:142145790:+_ENSG00000109445_ENST00000262990|hu_hu|FALSE|FALSE (ssRNA)
RNA: GGGAGUUCUACAGUCCGACGAUCACACUGUGCACAAAUUGGUAACUUCUGUACAGAAUUACAAAAGUAGCAAAAUGCUCUAUUCUUCUGCCGCCUCUGACACUUGUCACAUUCCAUUGAGGCAUUACAUGGAUGUUUAGCUAACAACAGAGGAUUGAGCAUCA
B16: chr11:101919151:101919152:-_ENSMUSG00000017314_ENSMUST00000017458|mus_mus|motif|central (ssRNA)
RNA: GGGAGUUCUACAGUCCGACGAUCAAAUGAGAUUCCUAAUAUAAUAAAUAUAUUUCUAGCAUUUGUAAUAAAUAUUCUGUCGGUUCUCCCUCCCUCCCCUUCUCUAGGAUAUGGGCACACAGUGGUUCAGGGACAAGCUUGGGCCAACAGAGGAUUGAGCAUCA
B17: chr17:56552419:56552420:-_ENSMUSG00000013236_ENSMUST00000086828|mus_mus|mus_mus_mus_hu_False|28_68 (ssRNA)
RNA: B3 RNA with A38U, A39U, C107U, A108U, C112A, G114A, U115A
B18: chr17:56552419:56552420:-_ENSMUSG00000013236_ENSMUST00000086828|mus_mus|mus_mus_mus_hu_False|48_68 (ssRNA)
RNA: B3 RNA with A38U, A39U, G88A, G92A, C93U, U94A, G95A
B19: chr17:56552419:56552420:-_ENSMUSG00000013236_ENSMUST00000086828|mus_mus|mus_mus_mus_hu_False|68_88 (ssRNA)
RNA: B3 RNA with A38U, A39U, U48A, G49A, A50G, U53A, G54A, U55A, C56A
B20: chr17:56552419:56552420:-_ENSMUSG00000013236_ENSMUST00000086828|mus_mus|mus_mus_mus_hu_False|1_58 (ssRNA)
RNA: GGGAGUUCUACAGUCCGACGAUCAAAAAAUACACUAUUUAAAAAAAAUGAAAUGUCACGGGAUACAGUUACACUGACACUAUUAAAAGAAAGCUGGAUUCUGGUCCCAGCCCAGUGUCCCCAGGCUGCAGAGCGGGGCAGAGGCAACAGAGGAUUGAGCAUCA
B21: chr17:56552419:56552420:-_ENSMUSG00000013236_ENSMUST00000086828|mus_mus|mus_mus_mus_hu_False|1_68 (ssRNA)
RNA: B3 RNA with A38U, A39U, A138C, G139A, C143G
B22: chr7:7679991:7679992:-_ENSG00000106399_ENST00000396682|hu_hu|hu_hu_hu_mus_False|68_68 (ssRNA)
RNA: GGGAGUUCUACAGUCCGACGAUCUGGGAUGAAUCUUUUCCAGCUUCCCCACGAAGCACACGGGCCGGUCGAUGAAUUGUGGUAACAUGCUGGCGUUGACGCGCGCUUUGGGGAGCUGCAUUAUGUCCUCCAUGAUUCUGCCGCCAACAGAGGAUUGAGCAUCA

Substitutions are numbered along the chain they refer to. The full ranking holds about 24,000 sequences; the median of “enrichment r” is about 0.99, and the highest 2% start at about 3.7. The entries come from a sample that favours the highest values as a whole.

This experiment has as its target T1, UNK ZnF1-3. Kind of experiment: nsRBNS (natural sequence RNA bind-n-seq); RBNS binding buffer (assumed for nsRBNS): 25 mM Tris pH 7.5, 150 mM KCl, 3 mM MgCl2, 0.01% Triton X-100, 500 ug/ml BSA, 20 U/ml SUPERase-In, 4 C; UNK is unkempt and MSI1 is Musashi-1; names of the RNAs are library labels; protein concentration not given here; high values mean tight binding.
B1 returned a binding signal of 0.767 enrichment R. Molecule B2 showed a binding signal of 1.13 enrichment R. For the molecule B3, the binding signal came out at 9.31 enrichment R.

In turn, B4 yielded a binding signal of 10.8 enrichment R. In the case of B5, the binding signal is 6.22 enrichment R.

The molecule B6 came in with a binding signal of 10.9 enrichment R. Next, B7: 0.736 enrichment R. Next, B8: 0.505 enrichment R; B9: 0.831 enrichment R.

In the case of B10, the binding signal was 0.538 enrichment R. With B11, the binding signal stood at 0.858 enrichment R. Consider B12, for which the binding signal amounted to 0.57 enrichment R. For B13 the value was 0.644 enrichment R.

B14 yielded a binding signal of 0.93 enrichment R. For B15 the value was 1.04 enrichment R; for B16, 3.58 enrichment R.

B17 yielded a binding signal of 9.22 enrichment R.

As to B18, the binding signal was 8.41 enrichment R. Turning to B19, the binding signal came to 16.7 enrichment R. As for B20, the binding signal is 3.44 enrichment R. With B21, the binding signal was 9.75 enrichment R. Next, B22: 0.493 enrichment R.

These data come from article PMC12136788.
